BLM helicase inh-1: qHTS Assay for Inhibitors of Bloom's syndrome helicase (BLM) | RecQ-like DNA helicase BLM (Homo sapiens), P54132 | recombinant BLM DNA unwinding, fluorescence dequenching | Potency, µM (titrated, usually from 56.1 µM), hits mostly inhibitors | actives 0.2% (n = 350,000) | AID 2528, 2010; further: nearly all actives have a fitted effect of over 35% in size
RECQ1 inh-1: qHTS Assay for Inhibitors of RecQ-Like Dna Helicase 1 (RECQ1); ATP-dependent DNA helicase Q1 (Homo sapiens), P46063; RECQ1 DNA unwinding, red fluorescence kinetic read; Potency, µM (top dose mostly 57.3 µM), most hits filed as inhibitors; actives 0.54% (n = 240,000); AID 2549, 2010; further: nearly all actives have a fitted effect of over 30% in size
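RECQ1T1 50 nM; forked duplex (20 bp + 30-nt ss tails) 200 nM, ATP 2 mM final; pH 8.0, 2 mM MgCl2, 2.5 ug/ml poly(dI-dC); 15 min compound preincubation; discontinuous kinetic read over 2 h at RT.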
WRN helicase inh-1: qHTS for Inhibitors of WRN Helicase; Potency, µM (top dose mostly 114 µM), most hits filed as inhibitors; Bifunctional 3'-5' exonuclease/ATP-dependent helicase WRN (Homo sapiens), Q14191; actives 0.46% (n = 360,000); WRN helicase unwinding, fluorescent forked duplex, kinetic; further: nearly all actives have a fitted effect of over 55% in size
Target sequence (Q14191 whole entry, looked up): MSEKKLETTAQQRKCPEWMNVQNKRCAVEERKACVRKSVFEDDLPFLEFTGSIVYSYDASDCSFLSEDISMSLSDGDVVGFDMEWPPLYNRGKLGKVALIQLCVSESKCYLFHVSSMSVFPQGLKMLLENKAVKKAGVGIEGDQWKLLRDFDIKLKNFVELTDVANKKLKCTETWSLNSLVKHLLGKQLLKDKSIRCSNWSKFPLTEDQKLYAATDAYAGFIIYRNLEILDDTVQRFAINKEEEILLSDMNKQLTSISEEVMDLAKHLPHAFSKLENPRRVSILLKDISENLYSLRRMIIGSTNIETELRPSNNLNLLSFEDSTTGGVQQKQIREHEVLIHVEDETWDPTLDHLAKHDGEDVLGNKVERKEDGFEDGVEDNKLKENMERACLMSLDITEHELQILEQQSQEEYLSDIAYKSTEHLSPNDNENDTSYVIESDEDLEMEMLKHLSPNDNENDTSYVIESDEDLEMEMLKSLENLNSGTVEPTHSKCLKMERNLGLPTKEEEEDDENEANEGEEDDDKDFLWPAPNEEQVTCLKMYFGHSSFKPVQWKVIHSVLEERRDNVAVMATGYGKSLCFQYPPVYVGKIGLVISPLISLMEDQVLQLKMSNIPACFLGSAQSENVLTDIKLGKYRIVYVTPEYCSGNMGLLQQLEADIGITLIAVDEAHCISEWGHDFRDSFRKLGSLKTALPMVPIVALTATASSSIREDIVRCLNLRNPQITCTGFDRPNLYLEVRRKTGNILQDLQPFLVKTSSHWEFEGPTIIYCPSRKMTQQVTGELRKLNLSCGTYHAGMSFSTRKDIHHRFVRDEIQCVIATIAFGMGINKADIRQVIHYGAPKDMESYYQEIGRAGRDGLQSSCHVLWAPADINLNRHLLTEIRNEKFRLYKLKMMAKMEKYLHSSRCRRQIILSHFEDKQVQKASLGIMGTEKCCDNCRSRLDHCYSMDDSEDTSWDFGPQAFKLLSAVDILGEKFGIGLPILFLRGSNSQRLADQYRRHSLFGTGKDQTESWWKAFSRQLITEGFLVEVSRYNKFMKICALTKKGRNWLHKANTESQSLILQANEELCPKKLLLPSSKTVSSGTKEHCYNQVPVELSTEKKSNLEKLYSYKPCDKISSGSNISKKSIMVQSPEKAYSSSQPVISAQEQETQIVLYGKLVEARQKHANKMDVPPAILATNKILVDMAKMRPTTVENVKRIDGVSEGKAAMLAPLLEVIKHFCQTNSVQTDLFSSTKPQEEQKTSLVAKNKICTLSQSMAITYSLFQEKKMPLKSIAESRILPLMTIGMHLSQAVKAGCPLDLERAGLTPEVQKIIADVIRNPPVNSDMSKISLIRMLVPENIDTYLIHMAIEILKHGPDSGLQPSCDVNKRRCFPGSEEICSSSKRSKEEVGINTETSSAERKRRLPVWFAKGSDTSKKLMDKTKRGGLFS
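Screening of the MLSMR collection measured strand separation of a quenched forked DNA duplex (100 nM) by 20 nM WRN with 2 mM ATP, all final. Compounds were preincubated with enzyme 15 min at room temperature.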
FEN1 inh-1: qHTS Assay for the Inhibitors of Human Flap endonuclease 1 (FEN1) | Recombinant FEN1 flap cleavage, fluorescence, 15 min | Potency, µM (doses to about 114 µM), hits mostly inhibitors | actives 0.35% (n = 390,000); further: nearly all actives have a fitted effect of over 65% in size
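Quantitative HTS format: each compound was titrated, incubated with 10 nM nuclease for 15 min at room temperature, then challenged with flap substrate at 50 nM final. Signal change over 15 min gave concentration–effect curves.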
APE1 inh: qHTS Assay for Inhibitors of the Human Apurinic/apyrimidinic Endonuclease 1 (APE1) | Potency, µM (titrated, usually from 65.8 µM), most hits filed as inhibitors | actives 0.35% (n = 350,000) | recombinant APE1, TAMRA/BHQ-2 abasic DNA cleavage fluorescence | DNA repair nuclease/redox regulator APEX1 (Homo sapiens), P27695; further: nearly all actives have a fitted effect of over 55% in size
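Quantitative HTS: incision of a TAMRA/BHQ-2 double-stranded substrate bearing a tetrahydrofuran abasic site by 0.75 nM APE1 raises fluorescence. Substrate 50 nM final, added after 15 min compound preincubation at room temperature; progress as third-minus-first kinetic read difference.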
L3MBTL1 inh-1: qHTS Assay for the Inhibitors of L3MBTL1 | Lethal(3)malignant brain tumor-like protein 1 (Homo sapiens), Q9Y468 | AlphaScreen L3MBTL1–H3K9me1 peptide binding | actives 0.66% (n = 230,000) | Potency, µM (doses to about 57.1 µM), usual class: inhibitors; further: nearly all actives have a fitted effect of over 60% in size
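First, the protein-peptide complex forms for 30 min at room temperature (L3MBTL1 50 nM, biotinylated H3K9me1 peptide 75 nM). Next, compounds are pin-transferred and incubated 30 min. Finally, AlphaScreen beads are added and read after 30 min.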
RECQ1 conf: Confirmation qHTS Assay for Inhibitors of RecQ-Like Dna Helicase 1 (RECQ1); shares compounds with RECQ1 inh-1; RECQ1 helicase DNA unwinding, fluorescence; Potency, µM (doses to about 229 µM), hits mostly inhibitors; actives 28% (n = 610); AID 2708, 2010; further: nearly all actives have a fitted effect of over 45% in size
RECQ1 ADP FP: Counterscreen for RECQ1 Inhibitors: ADP Fluorescence Polarization Displacement Assay; AID 2711, 2010; ADP fluorescence polarization displacement counterscreen; actives 27% (n = 530); shares compounds with RECQ1 inh-1; Potency, µM (titrated, usually from 228 µM), hits mostly inhibitors; further: nearly all actives have a fitted effect of over 45% in size
RECQ1 inh-2: Confirmation qHTS Assay for Inhibitors of RecQ-Like Dna Helicase 1 (RECQ1) - Round 2 Cherry Picks; Potency, µM (doses to about 119 µM), hits mostly inhibitors; recombinant RECQ1 DNA unwinding, red fluorescence; actives 15% (n = 1,100); shares compounds with RECQ1 inh-1; AID 504841, 2011; further: nearly all actives have a fitted effect of over 50% in size
L3MBTL1 inh-2: qHTS Assay for the Inhibitors of L3MBTL1: Hit Validation; shares compounds with L3MBTL1 inh-1; L3MBTL1 methyl-lysine binding inhibition, biochemical qHTS; Potency, µM, usual class: inhibitors; actives 91% (n = 500); further: nearly all actives have a fitted effect of over 70% in size
L3MBTL1 ctr: qHTS Assay for the Inhibitors of L3MBTL1: Hit Validationin AlphaScreen Counterscreen | shares compounds with L3MBTL1 inh-1 | AlphaScreen counterscreen, signal inhibition | Potency, µM (titrated, usually from 57.1 µM), most hits filed as inhibitors | 500 tested, under 10 active | AID 602224, 2012
FEN1 inh-2: qHTS Assay for the Inhibitors of FEN1: Confirmatory Assay for Cherry-picked Compounds. actives 79% (n = 880). shares compounds with FEN1 inh-1. FEN1 flap cleavage, TAMRA/BHQ2 fluorogenic DNA substrate. Potency, µM, most hits filed as inhibitors; further: nearly all actives have a fitted effect of over 60% in size
WRN helicase inh-2: qHTS for Inhibitors of WRN Helicase: Confirmatory Assay for Cherry-picked Compounds; shares compounds with WRN helicase inh-1; WRN helicase DNA unwinding, fluorescence kinetic; Potency, µM (highest dose often 57.1 µM), usual class: inhibitors; actives 63% (n = 610); further: nearly all actives have a fitted effect of over 65% in size
TO DNA binding: qHTS for Inhibitors of WRN Helicase: Thiazole Orange DNA Binding Counterscreen; shares compounds with WRN helicase inh-1; thiazole orange DNA binding displacement, fluorescence; Potency, µM (titrated, usually from 57.1 µM), hits mostly inhibitors; actives 10% (n = 610); AID 720499, 2013;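 further: drop in dye fluorescence marks compound binding to DNA; nearly all actives have a fitted effect of over 60% in size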
BLM helicase inh-2: qHTS for Inhibitors of WRN Helicase: BLM Helicase Counterscreen for WRN Inhibitors; shares compounds with WRN helicase inh-1; Recombinant BLM helicase DNA unwinding, red fluorescence; Potency, µM (titrated, usually from 57.1 µM), most hits filed as inhibitors; actives 60% (n = 610); further: nearly all actives have a fitted effect of over 60% in size
Hits are given with their value; - = inactive; ? = inconclusive; . = not tested or not shown; [ ] = dose if it differs, or a comment. Hits are enriched below; roughly 1% of the tested compounds scored in any of these assays. The call rests on the fitted dose curve; in most records, active means well fitted curve in the direction sought with a large enough effect; inconclusive means small, poorly fitted or top-dose-only effect, or another doubt; inactive means no such curve, though single readings can be large; an effect the other way counts as inactive or inconclusive.

SMILES | BLM helicase inh-1 | RECQ1 inh-1 | WRN helicase inh-1 | FEN1 inh-1 | APE1 inh | L3MBTL1 inh-1 | WRN helicase inh-2 | TO DNA binding | BLM helicase inh-2 | others
Cc1ccc(-c2nn(CCC(=O)O)cc2CCC(=O)O)cc1 | - | - | - | - | - | . | . | . | . | RECQ1 conf=-;RECQ1 ADP FP=?
Cc1ccc(-c2nc3ccc(Br)cn3c2Cc2cccc(F)c2)cc1 | . | . | - | . | . | . | . | . | .
O=C(O)c1cc(-c2ccco2)nc2cc3ccccc3cc12 | - | 28µM | ? | - | ? | 10µM | . | . | . | L3MBTL1 inh-2=0.84;L3MBTL1 ctr=-
O=C1CC(c2ccco2)CC(O)=C1C=Nc1cc(Cl)ccc1O (stereo not given) | - | 22µM | ? | - | 7.1µM | 35µM | 22µM | - | 7.6µM | RECQ1 inh-2=?
C=CCSC1=N/C(=C\C=C\c2ccco2)C(=O)S1 | ? | 13µM | 32µM | 50µM | 10µM | 2.8µM | 19µM | 24µM | 5.4µM | RECQ1 conf=45µM;RECQ1 ADP FP=14µM;RECQ1 inh-2=?
Cc1nnc(N2C(=O)c3oc4ccccc4c(=O)c3C2c2ccco2)s1 (stereo not given) | - | - | ? | - | ? | 22µM | . | . | . | L3MBTL1 inh-2=?;L3MBTL1 ctr=-
O=C(O)c1cccc(Cn2c(Cl)c(/C=N/NC(=O)c3ccccc3)sc2=O)c1 | - | - | - | - | - | - | . | . | .
CC(Sc1nnc(COc2ccc(Cl)cc2)n1Cc1ccccc1)C(=O)O (stereo not given) | - | - | - | - | - | - | . | . | . | RECQ1 conf=-;RECQ1 ADP FP=-
CCOc1ccc(-c2noc(CSc3nnc(Cc4ccccc4)n3-c3cccc(C)c3)n2)cc1 | - | . | . | - | . | . | . | . | .
Cc1ccc(NC(=O)N/C=C/c2ccco2)cc1 | - | ? | ? | - | ? | ? | - | - | 14µM | RECQ1 inh-2=?
NS(=O)(=O)Nc1ccccc1Br | - | - | . | - | - | . | . | . | .
O=C(O)CC(CCc1ccccc1)OC1OC(CO)C(O)C(O)C1O (stereo not given) | - | 3.5µM | ? | 7.9µM | 0.35µM | . | 1.7µM | - | 1.5µM | RECQ1 conf=-;FEN1 inh-2=27
C/C(C/C(C)=C1/SC(=S)NC1=O)=C1\SC(=S)NC1=O | - | 14µM | 28µM | 13µM | ? | . | 3.8µM | - | ? | RECQ1 conf=?;FEN1 inh-2=19
COc1ccc([C@H]2CC(=O)C=C(c3cccc4c3Oc3ccccc3S4)C2)cc1 | . | . | - | - | - | - | . | . | .
CC1CN(S(=O)(=O)c2ccc(C(=O)Nc3ccc(S(=O)(=O)Nc4nccs4)cc3)cc2)CC(C)O1 (stereo not given) | - | - | - | - | - | - | . | . | . | RECQ1 conf=-;RECQ1 ADP FP=-
CCOc1ccc(S(=O)(=O)N2CCN(C(=O)c3ccc(C)c(S(=O)(=O)N4CCOCC4)c3)CC2)cc1 | . | . | - | - | - | - | . | . | .
COc1ccc(C)cc1NC(=O)COC(=O)Cc1ccc(-c2ccccc2)cc1 | - | ? | - | - | - | - | . | . | . | RECQ1 inh-2=-
N#Cc1nc(NCCCCO)nc(Nc2ccccc2)n1 | - | - | . | . | - | . | . | . | .
O=C(N/N=C/c1ccc(Cl)cc1Cl)c1ccncc1 | - | . | - | - | - | - | . | . | .
CN(CC(=O)Nc1ccc(F)cc1)C(=O)c1cc(-c2ccco2)nc2ccccc12 | . | . | ? | - | - | 18µM | . | . | . | L3MBTL1 inh-2=12;L3MBTL1 ctr=-
O=C(CNc1cccc2ccccc12)N/N=C/C=C/c1ccco1 | - | - | - | - | - | ? | . | . | .
Cc1nc(N2CCOCC2)c2nc(-c3ccccc3)n(CCCN3CCOCC3)c2n1 | - | - | . | . | - | . | . | . | .
O=c1c(-c2ccc([N+](=O)[O-])cc2)coc2c(O)c(O)ccc12 | - | 8.9µM | 22µM | ? | ? | . | 4.8µM | - | 4.3µM | RECQ1 inh-2=?
COc1cc(-c2nnc(SCc3cc(=O)oc4cc(O)c(O)cc34)o2)cc(OC)c1OC | 10µM | 1.8µM | 10µM | 40µM | 2µM | . | 2.4µM | 19µM | 0.96µM | RECQ1 conf=3.5µM;RECQ1 ADP FP=126µM;RECQ1 inh-2=?;FEN1 inh-2=38
CCc1nnc(NS(=O)(=O)c2ccc(N/C=C\C(=O)c3cccc4ccccc34)cc2)s1 | - | ? | 27µM | - | - | - | 24µM | - | 27µM | RECQ1 inh-2=?

Screens as filed in PubChem.
